Shown is part of a subset that was picked to be rich in hits.
IDE exosite FP = insulin-degrading enzyme (human) exo-site inhibition. P14735. purified IDE, FL-6b probe fluorescence polarization; hits give low values. z-score at 20 µM. actives 6.3% (n = 17,000);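 active = z-score of -3 or lower, meaning strong loss of probe binding signal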;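 also: His-tagged human IDE residues 42-1019 made in E. coli with 30 nM FL-6b probe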
Target sequence (P14735 42-1019 limits assumed): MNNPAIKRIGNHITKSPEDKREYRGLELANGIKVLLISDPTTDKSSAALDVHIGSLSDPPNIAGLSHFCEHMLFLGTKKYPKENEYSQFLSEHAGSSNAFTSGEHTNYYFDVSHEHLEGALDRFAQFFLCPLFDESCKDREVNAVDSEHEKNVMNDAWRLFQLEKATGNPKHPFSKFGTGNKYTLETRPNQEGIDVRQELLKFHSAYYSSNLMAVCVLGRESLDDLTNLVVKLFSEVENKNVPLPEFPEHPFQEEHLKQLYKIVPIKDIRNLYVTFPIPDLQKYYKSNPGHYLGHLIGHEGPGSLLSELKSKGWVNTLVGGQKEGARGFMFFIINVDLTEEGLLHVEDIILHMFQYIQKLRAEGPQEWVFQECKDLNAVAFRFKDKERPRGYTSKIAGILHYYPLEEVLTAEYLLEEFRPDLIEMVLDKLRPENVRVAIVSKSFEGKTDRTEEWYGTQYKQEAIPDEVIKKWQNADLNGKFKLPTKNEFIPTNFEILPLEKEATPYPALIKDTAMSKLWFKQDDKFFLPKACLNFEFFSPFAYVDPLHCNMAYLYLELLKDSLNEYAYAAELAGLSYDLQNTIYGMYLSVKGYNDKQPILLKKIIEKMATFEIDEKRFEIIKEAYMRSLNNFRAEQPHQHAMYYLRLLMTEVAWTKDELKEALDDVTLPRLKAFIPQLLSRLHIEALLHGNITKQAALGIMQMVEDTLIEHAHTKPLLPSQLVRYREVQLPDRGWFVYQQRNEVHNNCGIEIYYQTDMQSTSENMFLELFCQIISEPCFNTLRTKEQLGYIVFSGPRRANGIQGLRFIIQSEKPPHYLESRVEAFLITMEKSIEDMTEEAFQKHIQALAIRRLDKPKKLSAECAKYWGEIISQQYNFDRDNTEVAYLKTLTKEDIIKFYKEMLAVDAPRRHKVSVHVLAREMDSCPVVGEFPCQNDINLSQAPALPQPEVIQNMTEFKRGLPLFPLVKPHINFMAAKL
Active calls of the source: *; ! = not confirmed by another sample.

SMILES	IDE exosite FP
Cc1ccccc1S(=O)(=O)N1CCCCN2[C@H](CO)[C@@H](c3ccc(-c4cccnc4)cc3)[C@H]2C1	-0.049
OC[C@@H]1[C@@H](c2ccc(C#Cc3cccnc3)cc2)[C@@H]2CN(Cc3ccccc3F)CCCCN12	-0.035
O=C(C1CC1)N1CC(=O)N2[C@H](C1)[C@@H](c1ccc(-c3ccccc3F)cc1)[C@@H]2CO	-8.1*
CO[C@H]1CN(C)C(=O)c2cc(NC(=O)Cc3ccccc3)ccc2OC[C@@H](C)N(C(=O)c2ccccc2F)C[C@@H]1C	2.6
C[C@H](CO)N1C[C@H](C)[C@@H](CN(C)C(=O)[C@H](Cc2ccccc2)N(C)C)OCc2ccccc2-c2c(n(C)c3ccccc23)C1=O	-0.8
CC(=O)N1CC(=O)N2[C@H](CO)[C@H](c3ccc(C#Cc4cccnc4)cc3)[C@H]2C1	0.82
CC=Cc1ccc2n(c1=O)C[C@H]1[C@H](CO)[C@@H](C(=O)Nc3ccc(-c4ccccc4)cc3)[C@@H]2N1C(=O)CC (mixture of isomers)	0.25
CC(=O)N1CCCCN2[C@H](CO)[C@@H](c3ccc(-c4ccc(C)cc4)cc3)[C@@H]2C1	1.5
O=C(C[C@H]1CC[C@@H](NC(=O)C2CCOCC2)[C@H](CO)O1)NCC1CCCCC1	2
CC(C)NC(=O)N1CCCCN2[C@@H](CO)[C@H](c3ccc(C#C[C@H](C)O)cc3)[C@@H]2C1	-0.98
N#C[C@@H]1[C@@H](c2ccccc2)[C@H](CO)N1S(=O)(=O)c1cccc(F)c1	2
O=C(Nc1ccc(F)cc1)N1CC(=O)N2[C@@H](CO)[C@H](c3ccc(C#Cc4ccccc4)cc3)[C@@H]2C1	-2.8
Cc1ccc(S(=O)(=O)N(C)C[C@H]2OCCCC[C@@H](C)Oc3ccc(NC(=O)c4ccncc4)cc3C(=O)N([C@@H](C)CO)C[C@@H]2C)cc1	1.4
COc1ccc(C(=O)N2C[C@H]3[C@@H](c4ccccc42)[C@H](CO)N3C(=O)NC(C)C)cc1	2.9
COc1ccc2c3c([nH]c2c1)[C@H](CO)N(C(=O)Nc1ccc(F)cc1)CC31CN(C(=O)Nc2c(C)noc2C)C1	-0.37
O=C(c1ccccc1F)N1CC(=O)N2[C@H](CO)[C@H](c3ccc(C#Cc4ccccc4)cc3)[C@@H]2C1	-1.8
CO[C@H]1CN(C)C(=O)c2cc(NC(=O)C3CCCCC3)ccc2OC[C@H](C)N(C(=O)c2ccccc2)C[C@@H]1C	-1.4
O=C(c1ccccc1)N1CC(=O)N2[C@@H](CO)[C@H](c3ccc(C#Cc4ccccc4)cc3)[C@@H]2C1	-3.8*
CC(C)CC#Cc1ccc([C@H]2[C@H]3CN(S(C)(=O)=O)CC(=O)N3[C@H]2CO)cc1	1.7
COc1cccc(-c2ccc([C@H]3[C@@H](CO)N4CCCCN(C(=O)NC(C)C)C[C@H]34)cc2)c1	-8.1*
OC[C@@H]1[C@H](c2ccc(-c3ccc(F)cc3)cc2)[C@@H]2CN(Cc3cccnc3)CCCCN12	1.4
O=C(c1cccc(F)c1)N1CC(=O)N2[C@H](CO)[C@H](c3ccc(-c4cccnc4)cc3)[C@H]2C1	-0.89
O=C(c1cnccn1)N1CC(=O)N2[C@@H](CO)[C@H](c3ccc(C4=CCCCC4)cc3)[C@@H]2C1	-1.6
OC[C@@H]1[C@@H](c2ccc(/C=C/c3ccccc3)cc2)[C@@H]2CN(Cc3ccncc3)CCCCN12	-5*
Cc1cccc(S(=O)(=O)N2[C@@H]3CNC[C@H]2C3c2ccc(-c3ccccc3C)cc2)c1 (stereo not given in full)	-4*
SMILES	IDE exosite FP
O=C(CN1CCOCC1)N1CCCCN2[C@H](CO)[C@@H](c3ccc(Br)cc3)[C@H]2C1	-0.73
Cc1cccc(-c2ccc([C@@H]3[C@H](CO)N4C(=O)CN(C(=O)c5cccnc5)C[C@@H]34)cc2)c1	-6.3*
O=C(C[C@H]1C=C[C@H](NS(=O)(=O)c2ccccc2)[C@@H](CO)O1)NCCN1CCCCC1	3.1
Cn1cnc(S(=O)(=O)N2CCCCN3[C@H](C2)[C@H](c2ccc(-c4ccccc4F)cc2)[C@@H]3CO)c1	1.3
CN(C)CC(=O)N[C@@H]1CC[C@@H](CCNC(=O)C2CCC2)O[C@@H]1CO	-0.054
CC(C)NC(=O)N1Cc2cc(C(=O)NC3Cc4ccccc4C3)nc(-c3cccc(-c4cccnc4)c3)c2[C@@H]1CCO	-0.28
OC[C@H]1[C@@H](c2ccc(-c3cccnc3)cc2)[C@@H]2CN(CC3CC3)CCCCN12	-1.3
C(=C\c1ccc(C2[C@H]3CNC[C@@H]2N3Cc2ccccn2)cc1)/c1ccccc1 (stereo not given in full)	-3.8*!
CC(C)CC#Cc1ccc([C@@H]2[C@@H](CO)N3C(=O)CN(C(=O)NC4CCCCC4)C[C@@H]23)cc1	3.6
CCCNC(=O)N1C[C@@H]2N[C@H](C1)C2c1ccc(-c2ccc(OC)cc2)cc1 (stereo not given in full)	-0.56
CC(C)C(=O)Nc1ccc2c(c1)C(=O)N(C)[C@@H]1CC[C@H](CC(=O)NCCc3ccccc3)O[C@@H]1CO2	-0.77
COc1ccc(-c2ccc(C3[C@@H]4CN(C(=O)c5cnccn5)C[C@H]3N4)cc2)cc1 (stereo not given in full)	0.24
Cc1ccccc1-c1ccc([C@@H]2[C@H]3CN(S(C)(=O)=O)CC(=O)N3[C@H]2CO)cc1	-5.1*
COc1ccc2c3c([nH]c2c1)[C@H](CO)N(Cc1ccc(Cl)cc1)CC31CN(S(C)(=O)=O)C1	-0.77
C/C=C/c1ccc([C@@H]2[C@@H](CO)N(C(=O)CC)[C@H]2CNC(=O)c2ccncc2)cc1	1.4
C/C=C/c1ccc(C2[C@H]3CNC[C@@H]2N3C(=O)NC2CCCCC2)cc1 (stereo not given in full)	0.67
CC(=O)N1[C@H](CO)[C@H](c2ccc(-c3cccnc3)cc2)[C@@H]1CNC(=O)C1CCC1	1
CN(C)CC#Cc1ccc([C@H]2[C@@H](CO)N3CCCCN(CC4CCOCC4)C[C@@H]23)cc1	0.65
C(=C\c1ccc(C2[C@@H]3CN(Cc4cocn4)C[C@H]2N3)cc1)/c1ccccc1 (stereo not given in full)	-0.39
COc1cccc(C(=O)Nc2ccc3c(c2)OC[C@H](C)N(CCc2ccccc2)C[C@H](C)[C@@H](OC)CN(C)C3=O)c1	0.088
O=C1CCC(=O)N[C@H](c2ccc3c(c2)OCO3)C/C=C\CCN1	0.6
C/C=C/c1ccc([C@@H]2[C@@H](CO)N3CCCCN(C(=O)Nc4cc(F)ccc4F)C[C@H]23)cc1	1.4
CCCC#Cc1ccc([C@H]2[C@@H](CO)N3CCCCN(C(=O)NC4CCCC4)C[C@@H]23)cc1	-1
C/C=C/c1ccc([C@H]2[C@@H](CO)N3CCCCN(C)C[C@H]23)cc1	0.65
OC[C@H]1[C@@H](c2ccc(C#CC3(O)CCCC3)cc2)[C@@H]2CN(Cc3cncnc3)CCCCN12	-0.084
SMILES	IDE exosite FP
O=C(c1ccc2c(c1)OCO2)N1CC(=O)N2[C@@H](CO)[C@H](c3ccc(C#CC4CCCC4)cc3)[C@@H]2C1	-2.1
CCCC#Cc1ccc([C@@H]2[C@@H](CO)N3CCCCN(S(=O)(=O)CC)C[C@@H]23)cc1	-2.1
Cc1ccccc1-c1ccc(C2[C@H]3CNC[C@@H]2N3C(=O)Nc2ccc(Cl)cc2)cc1 (stereo not given in full)	-3.6*!
COc1ccc(-c2ccc(C3[C@@H]4CN(Cc5cc(OC)cc(OC)c5)C[C@H]3N4)cc2)cc1 (stereo not given in full)	2.1
C/C=C/c1ccc([C@@H]2[C@@H](CO)N(C(=O)c3ccccc3)[C@@H]2CNC(C)C)cc1	5.7
Cc1cccc(S(=O)(=O)N2CCCCN3[C@@H](CO)[C@H](c4ccc(-c5ccncc5)cc4)[C@@H]3C2)c1	1.6

From PubChem BioAssay
